DT40 TDP1 no CPT – qHTS for Inhibitors of human tyrosyl-DNA phosphodiesterase 1 (TDP1): qHTS in cells in absence of CPT; actives 15% (n = 420,000); DT40 Tdp1-/- hTDP1 cells, no CPT, ATP luminescence, 48 h; Potency, µM (titrated, usually from 46.2 µM), hits mostly inhibitors; also: nearly all actives have a fitted effect of over 55% in size
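Cells were dispensed at 400 per well, compounds added by pin tool, plates incubated ≥48 hr at 37 °C, then CellTiter-Glo added for 30 min at room temperature before luminescence reading. Line: DT40 Tdp1-/- complemented with hTDP1; camptothecin omitted.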
DT40 TDP1 CPT – DT40-hTDP1 cell growth loss with CPT. AID 686979. actives 12% (n = 420,000). Potency, µM (highest dose often 46.2 µM), most hits filed as inhibitors. chicken DT40 Tdp1-/-;hTDP1 cells + 20 nM CPT, ATP luminescence, 48 h; also: nearly all actives have a fitted effect of over 55% in size
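Chicken DT40 Tdp1-/- cells complemented with human TDP1, 400 cells/well, exposed to compounds plus 20 nM camptothecin for at least 48 h at 37 C; viability read as ATP content by CellTiter-Glo luminescence.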
VP16 counter – Gal4-VP16 reporter inhibition counter-screen | Drosophila S2 Gal4-VP16 UAS-luciferase, luminescence, 20 h | Potency, µM (highest dose often 53.6 µM), most hits filed as inhibitors | actives 3.5% (n = 310,000);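 also: Gal4-VP16 expression switched on by copper sulfate through the metallothionein promoter; nearly all actives have a fitted effect of over 50% in size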
RORg inh – inhibitors of mouse ROR gamma transcriptional activity. P51450. Drosophila S2 Gal4-RORgamma UAS-luciferase reporter, 20 h. AID 2551. actives 5.4% (n = 310,000). Potency, µM (highest dose often 53.6 µM), most hits filed as inhibitors; also: nearly all actives have a fitted effect of over 60% in size
Target sequence (P51450 whole entry, looked up, the tested form may be a part): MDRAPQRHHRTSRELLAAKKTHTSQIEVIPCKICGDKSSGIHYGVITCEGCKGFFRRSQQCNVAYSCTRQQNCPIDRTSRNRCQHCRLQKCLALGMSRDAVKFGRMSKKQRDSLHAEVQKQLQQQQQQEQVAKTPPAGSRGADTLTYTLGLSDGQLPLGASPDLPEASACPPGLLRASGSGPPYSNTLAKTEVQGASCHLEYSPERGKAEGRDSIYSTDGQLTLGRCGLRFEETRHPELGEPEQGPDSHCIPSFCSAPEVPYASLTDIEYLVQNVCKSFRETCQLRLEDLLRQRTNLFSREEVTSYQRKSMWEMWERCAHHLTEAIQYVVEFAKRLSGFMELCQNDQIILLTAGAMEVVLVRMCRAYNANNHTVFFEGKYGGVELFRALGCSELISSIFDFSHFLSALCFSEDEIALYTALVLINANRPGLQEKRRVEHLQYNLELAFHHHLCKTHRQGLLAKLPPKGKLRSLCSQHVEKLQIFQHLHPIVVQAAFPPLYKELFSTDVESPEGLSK
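Drosophila Schneider cells stably carrying a metallothionein-driven Gal4 DBD–ROR gamma fusion and a UAS-Photinus luciferase reporter were exposed to compound for 1 hr, then induced with copper sulfate (700 uM final) for 20 hr at ambient temperature before luminescence reading.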
TDP1 block – inhibitors of human tyrosyl-DNA phosphodiesterase TDP1; Q9NUW8; AID 485290; actives 0.28% (n = 350,000); recombinant TDP1, AlphaScreen DNA substrate cleavage; Potency, µM (highest dose often 130 µM), most hits filed as inhibitors; also: nearly all actives have a fitted effect of over 40% in size
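Enzyme-compound mixtures sat 15 min at room temperature, followed by a 5 min reaction with 15 nM final substrate and 10 min with AlphaScreen beads. Recombinant human Tdp1 was used at 1 nM final.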
Each line names hits and unclear results; the compound was inactive in the other large screens. Compounds with a hit are over-represented: about 19% of the library has one in this group of screens. Calls follow the shape of the dose curve; as a rule, active = well fitted curve in the direction sought with a large enough effect; inconclusive = small, poorly fitted or top-dose-only effect, or another doubt; inactive = no such curve, though single readings can be large; an effect the other way counts as inactive or inconclusive.

CCc1cc2ccc(OC)cc2nc1SCC(=O)NNC(=O)c1ccco1	RORg inh 17.8µM
COc1cc(/C=N/NC(=O)c2ccc(Cl)cc2)ccc1OCC(=O)N1CC(C)OC(C)C1 (configuration not stated)	DT40 TDP1 no CPT inconclusive
COc1cc(OC)cc(C(=O)NCCc2csc(-c3cccc(C)c3)n2)c1	DT40 TDP1 no CPT 16µM, DT40 TDP1 CPT 15µM (no result: VP16 counter, RORg inh)
COc1cccc(CNC(=O)CCCn2nc(C)c3sc4ccccc4c3c2=O)c1	DT40 TDP1 no CPT inconclusive, DT40 TDP1 CPT 16.4µM (no result: VP16 counter, RORg inh)
Cc1ccc(C(=O)COC(=O)C(Cc2c[nH]c3ccccc23)NC(=O)c2ccc(C(C)(C)C)cc2)cc1 (configuration not stated)	DT40 TDP1 no CPT 23µM, DT40 TDP1 CPT 18µM (no result: VP16 counter, RORg inh)
O=C(Nc1ccc2nc(SCCOc3ccccc3)sc2c1)c1ccc2c(c1)OCO2	DT40 TDP1 no CPT inconclusive, DT40 TDP1 CPT inconclusive (no result: VP16 counter, RORg inh)
Cc1ccc(NC(=O)C(=O)NCCN2CCN(C(=O)C(c3ccccc3)c3ccccc3)CC2)cc1	DT40 TDP1 no CPT 18µM, DT40 TDP1 CPT 18µM
Cc1cn2c(=O)c3ccccc3nc2n2c(=O)c3ccccc3nc12	none
COc1ccc2c(c1)CCc1c(C(=O)Nc3c(C)nn(Cc4ccc(Cl)cc4)c3C)noc1-2	DT40 TDP1 no CPT 20.6µM, DT40 TDP1 CPT 20.6µM (no result: VP16 counter, RORg inh)
Cc1ccc(OS(=O)(=O)c2ccccc2)c(/C=N/N=C2\NC(=O)C(C)S2)c1 (configuration not stated)	DT40 TDP1 no CPT 18µM, DT40 TDP1 CPT inconclusive, VP16 counter 16µM, RORg inh 8.9µM
O=C(CCc1nnc(Cc2ccc(-c3ccccc3)cc2)o1)N1CCCC1	DT40 TDP1 no CPT inconclusive, DT40 TDP1 CPT inconclusive
NC(=O)C1CCN(C(=O)c2ccc3c(c2)S(=O)(=O)c2ccccc2C3=O)CC1	none
Cc1cc(C([O-])=C(C(=S)Nc2ccc(F)cc2)[n+]2ccccc2)c(C)n1-c1ccc(F)cc1	DT40 TDP1 no CPT 21µM, DT40 TDP1 CPT 26µM (no result: VP16 counter, RORg inh, TDP1 block)
CCC1CCCCN1S(=O)(=O)c1ccc(C(=O)Nc2nnc(-c3ccccc3Cl)o2)cc1 (configuration not stated)	DT40 TDP1 no CPT 6.51µM, DT40 TDP1 CPT 5.17µM, VP16 counter 0.0079µM, RORg inh 0.282µM
OCc1nc2ccccc2n1Cc1ccc(Cl)cc1	DT40 TDP1 no CPT inconclusive, DT40 TDP1 CPT inconclusive
C/C(=N\NC(=O)c1cccc(Cl)c1)c1cccc(NC(=O)C(C)C)c1	none
c1csc(CNCCCN2CCOCC2)c1	none
CCC(C)c1ccccc1NC(=S)NC(=O)c1ccco1 (configuration not stated)	DT40 TDP1 no CPT 13µM, DT40 TDP1 CPT 23µM, VP16 counter 3.2µM, RORg inh 3.5µM
O=C(NCCNC(=O)c1ccco1)c1ccco1	RORg inh 16µM
Cc1ccc(-c2ccnc3nc(-n4cccc4)nn23)o1	DT40 TDP1 no CPT 21µM, DT40 TDP1 CPT 15µM
CCOC(=O)C(CC)(CC)C(=O)/C=C/c1cccc(Br)c1	DT40 TDP1 no CPT 18µM, DT40 TDP1 CPT 12µM (no result: VP16 counter, RORg inh, TDP1 block)
COc1ccc(-c2cc(-c3ccccc3)c(C#N)c(S(C)=O)n2)cc1 (configuration not stated)	DT40 TDP1 no CPT 3.26µM, DT40 TDP1 CPT 3.26µM, VP16 counter inconclusive, RORg inh inconclusive
COCCCNC(=O)CCN1C(=O)COc2ccccc21	none
CC1(C)CC(=O)C(C(N)=NC(=O)c2ccccc2)=C(O)C1	DT40 TDP1 no CPT inconclusive
COc1ccc(-c2nc3ccccc3c(=O)n2CCOc2c(C)cccc2C)cc1	DT40 TDP1 no CPT inconclusive
Cc1ccc(Nc2nc(Nc3ccc(C)c(C)c3)nc(N3CCOCC3)n2)cc1C	DT40 TDP1 no CPT 10.3µM, DT40 TDP1 CPT 14.6µM (no result: VP16 counter, RORg inh, TDP1 block)
COc1ccc(S(=O)(=O)NCC(c2cccnc2)N2CCN(Cc3ccccc3)CC2)cc1 (configuration not stated)	DT40 TDP1 no CPT inconclusive
COc1ccccc1NS(=O)(=O)c1cc(NC(=O)c2cc[n+]([O-])cc2)ccc1N1CCCC1	DT40 TDP1 no CPT inconclusive, DT40 TDP1 CPT inconclusive
COc1ccc(/C=C2\N=C(C)N(c3ccc(C(=O)O)cc3)C2=O)cc1OC	none
O=C(O)C1CCCN1c1ncnc2ccccc12 (configuration not stated)	none
O=C(Nc1nc2ccccc2s1)C1CCN(C(=O)c2ccco2)CC1	DT40 TDP1 no CPT 14.6µM, DT40 TDP1 CPT inconclusive, RORg inh inconclusive
Cc1c(C(=O)OC2CCC(C)CC2)[nH]c2c1C(=O)CC(c1ccccc1Cl)C2 (configuration not stated)	DT40 TDP1 no CPT 4.61µM, DT40 TDP1 CPT 5.17µM (no result: VP16 counter, RORg inh)
Cc1sc(NC(=S)Nc2ccc(F)cc2)c(C(N)=O)c1C	VP16 counter 11µM, RORg inh 8.9µM
O=C(O)c1ccc2c(=O)n3c(nc2c1)/C(=C/c1cccc(O)c1)CC3	none (no result: TDP1 block)
Cc1nc(NC(=O)CSc2cc(C)c3ccccc3n2)c(Cl)cc1Cl	DT40 TDP1 no CPT inconclusive, DT40 TDP1 CPT inconclusive, VP16 counter inconclusive, RORg inh 2.5µM
COc1cc(-c2cc(C(=O)Nc3cccc(C(C)=O)c3)c3ccccc3n2)cc(OC)c1OC	DT40 TDP1 no CPT inconclusive, DT40 TDP1 CPT 6.5µM (no result: TDP1 block)
O=c1c2cc(N3CCOCC3)ccc2[nH]c(=S)n1Cc1ccccn1	VP16 counter inconclusive, RORg inh 7.9µM
Nc1c2c(nc3c1CCC3)CCCC2	none
O=C(CCCn1nnnc1CN1CCOCC1)N1CCC(c2ccc(F)cc2)C1 (configuration not stated)	DT40 TDP1 no CPT inconclusive
Cc1ccc(Cn2ccc(NC(=O)c3noc4c3CCc3ccccc3-4)n2)cc1	none
COc1ccccc1CCNCc1ccc(OC)c(OCc2ccccc2)c1	DT40 TDP1 no CPT 13µM, RORg inh inconclusive
COC(=O)C1=C(C)NC(=O)CC1c1ccccc1F (configuration not stated)	none
COC(=O)C1CCN(C(=O)c2sc3nc(-c4ccc(F)cc4)cn3c2C)CC1	DT40 TDP1 no CPT inconclusive, DT40 TDP1 CPT inconclusive
CC(=O)Nc1ncc(Cc2ccc(Cl)cc2Cl)s1	DT40 TDP1 CPT inconclusive, RORg inh inconclusive
C/C(=N\Nc1nc2c(s1)CCCC2)c1ccccc1	DT40 TDP1 no CPT 15µM, DT40 TDP1 CPT 16µM, VP16 counter inconclusive, RORg inh 13µM
COc1ccccc1N1CCN(S(=O)(=O)c2ccc(F)c(C(=O)Nc3ccc(C)c(F)c3)c2)CC1	DT40 TDP1 no CPT inconclusive, DT40 TDP1 CPT 16µM (no result: VP16 counter, RORg inh)
Cc1cc(=O)n2[nH]c(-c3ccco3)nc2n1	none
CCC(Sc1nc2ncccc2[nH]1)C(=O)Nc1ccccc1F (configuration not stated)	DT40 TDP1 no CPT inconclusive (no result: VP16 counter, RORg inh)

Screening data: PubChem, National Center for Advancing Translational Sciences (NCATS)
